Compound activity (PubChem)
ALOX12 inhib – inhibitors of human 12-lipoxygenase (ALOX12); P18054; purified 12-hLO, xylenol orange hydroperoxide absorbance; Potency, µM (top dose mostly 57.1 µM), actives largely listed as inhibitors; 150,000 tested, 0.12% active; active means well fitted inhibition curve with a large enough effect; inconclusive means small, poorly fitted or top-dose-only effect; further: nearly all actives have a fitted effect of over 55% in size
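Purified human 12hLO (150 nM), preincubated 15 min with compound, then 40 uM arachidonic acid for 30 min, room temperature, Hepes pH 7.0 with 0.01% Triton X-100. Hydroperoxide detected by ferrous iron/xylenol orange; 573/405 nm absorbance ratio gives reaction progress.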
HPGD block – blocks human HPGD enzyme activity. purified HPGD, NADH fluorescence kinetic, PGE2 substrate. P15428. 150,000 tested, 4.3% active. Potency, µM, usual class: inhibitors
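20 nM HPGD preincubated 15 min at room temperature with compound in 50 mM Tris-HCl pH 8, 0.01% Tween 20. Started with 1 mM NAD+ and 30 uM prostaglandin E2; NADH fluorescence (360/450 nm) read 5 times over 30-s intervals, last minus first.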
ALDH1A1 inh – inhibitors of human aldehyde dehydrogenase 1A1 | P00352 | Purified ALDH1A1, NADH fluorescence, propionaldehyde substrate | Potency, µM (series often up to 75.3 µM), hits mostly inhibitors | 220,000 tested, 7.3% active | AID 1030
Target sequence (P00352 whole entry, looked up): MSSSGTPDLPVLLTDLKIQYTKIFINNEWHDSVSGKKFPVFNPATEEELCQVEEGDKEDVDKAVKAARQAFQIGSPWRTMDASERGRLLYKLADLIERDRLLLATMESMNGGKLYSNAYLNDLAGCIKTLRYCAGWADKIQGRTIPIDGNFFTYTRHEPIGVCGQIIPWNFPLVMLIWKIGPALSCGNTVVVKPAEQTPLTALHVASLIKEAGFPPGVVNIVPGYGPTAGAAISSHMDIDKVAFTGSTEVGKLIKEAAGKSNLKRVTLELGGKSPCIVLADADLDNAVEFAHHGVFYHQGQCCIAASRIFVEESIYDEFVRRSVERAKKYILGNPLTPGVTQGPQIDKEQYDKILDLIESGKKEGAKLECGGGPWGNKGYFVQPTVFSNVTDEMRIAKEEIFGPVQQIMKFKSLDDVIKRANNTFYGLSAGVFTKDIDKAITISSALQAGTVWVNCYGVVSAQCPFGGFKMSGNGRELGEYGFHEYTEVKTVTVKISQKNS
PNC assembly inh – blocks assembly of the perinucleolar compartment | PC3M PTB-GFP, PNC prevalence imaging, 16 h; active compounds read low | activity change (PNC), negative = inhibition, % at 10 µM | 140,000 tested, 3.1% active | AID 2417;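 active means readout at or below -70, meaning at least 70% loss of cells showing the perinucleolar compartment, a nuclear body marking cancer cells; inconclusive means readout between -30 and a set limit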
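Compounds are pinned in duplicate onto adhered PC3M cells stably expressing GFP-tagged PTB and incubated 16 h at 37 C. Cells are then fixed, nuclei stained with Hoechst, and PNC-positive cells counted.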
Lamin A splicing – LMNA splicing modulation. 200,000 tested, 0.01% active. HeLa LMNA splicing GFP/RFP minigene ratio, 48 h. Potency, µM (series often up to 46.1 µM), most hits filed as inhibitors; active means well fitted inhibition curve with a large enough effect in the signal ratio, with a control signal flat, not every such curve was filed as active; inconclusive means small, poorly fitted or top-dose-only effect, or effect the other way, or a change in a side signal; the % refers to the signal ratio
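S3 HeLa cells stably expressing lamin A-EGFP splicing minigene plus DsRed2, 600 cells/well, 48 h compound exposure at 37C. Laser-scanning cytometry; analysed as GFP (500-530 nm)/RFP (575-640 nm) total intensity ratio; 0.5% DMSO vehicle.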
A number is an active result; - = inactive; ? = inconclusive; . = not tested or not shown; [ ] = remark or other dose. A selection: hits, their analogues and other compounds. The true share with any hit is near 10%. Unless noted, the call rests on the fitted dose curve; in most records, active means well fitted inhibition curve with a large enough effect (not every such curve was filed as active); inconclusive means small, poorly fitted or top-dose-only effect, or another doubt; inactive means no such curve, though single readings can be large or run the other way.

SMILES	ALOX12 inhib	HPGD block	ALDH1A1 inh	PNC assembly inh	Lamin A splicing
COc1ccc(NS(=O)(=O)c2ccc(O)c(C(=O)OCC(=O)N3CC(C)OC(C)C3)c2)cc1 (centres undefined)	-	-	?	-	-
COC(=O)N1CCN(c2ccc(C)c(C)c2)CC1	.	.	-	.	.
C=CCn1c(SCC(=O)c2c(N)n(CCC)c(=O)n(C)c2=O)nc2sc(CC)cc2c1=O	-	-	-	?	-
CC(=O)c1ccc(O)c(CN(C2CCCCC2)C2CCCCC2)c1O	-[11.4 µM]	-	-[13.5 µM]	.	.
Brc1ccc(C2Nc3cccc4cccc(c34)N2)o1	-	?	4.47µM	-	-
O=C(NCc1ccccc1)C(=O)NCC(c1ccc2c(c1)OCO2)N1CCOCC1 (centres undefined)	.	.	.	.	-
COC(=O)NC1(C(F)(F)F)C(=O)NC(C)=C1C(=O)OC (centres undefined)	-	-	-	-107	-
CCOC(=O)c1[nH]c(C)c(C(=O)OCC(=O)N2CCc3ccccc32)c1C	-	-	-	-	-
Cc1cc(C)c(COCc2cc(/C=N/O)c(C)cc2C)cc1/C=N/O	-	14µM	-	-	?
COc1ccc(-n2c(C)cc(C(=O)CN3C(=O)NC4(CCCc5sccc54)C3=O)c2C)cc1 (centres undefined)	-	-	-	-	?
N#C/C(=C(\O)C(=O)O)c1ccc(-c2cccc3ccccc23)cc1	-[11.4 µM]	-	-[13.5 µM]	.	.
CSc1nc(-c2ccco2)nn1C(=O)c1ccccc1	-	14µM	-	-	?
CCN(CC)c1ccc(C2CC(=O)Nc3cc(OC)c(OC)cc32)cc1 (centres undefined)	-	-	13µM	-	-
CC1(C)OC(=O)C=C[C@@]2(C)C1C[C@@H](O)[C@]1(C)C2CC[C@@]2(C)C(c3ccoc3)OC(=O)[C@H]3O[C@]321 (some centres undefined)	.	-	-	.	.
COc1c2c(cc3c1C(CC(O)C(C)C)N(C)CC3)OCO2 (centres undefined)	.	-	-	.	.
CCOc1ccc(CCNC(=O)C2Cc3ccccc3N2C(=O)CC)cc1OCC (centres undefined)	.	.	.	.	-
O=C1CN2CCN(CC2)CC(=O)Nc2ccc(cc2)S(=O)(=O)c2ccc(cc2)NC(=O)CN2CCN(CC2)CC(=O)Nc2ccc(cc2)S(=O)(=O)c2ccc(cc2)N1	-[11.4 µM]	-	1.6µM	.	.
Cc1cccc(OC(=O)n2c(=S)oc3cc(Cl)ccc32)c1	-	-	3.55µM	-	-
Nc1ncnc2c1nc(Sc1ccc(Cl)cc1)n2[C@H]1O[C@@H]2COP(=O)(O)O[C@H]2[C@@H]1O	.	-	-	.	-
O=C(Cc1ccc(Cl)cc1)c1c[nH]c(C(=O)NCCCN2CCOCC2)c1	.	.	-	.	?
Cc1c(C(=O)Oc2ccc(-c3cnc4ccccc4n3)cc2)cccc1[N+](=O)[O-]	-	-	?	?	-
Cc1ccccc1-n1c(SCC(=O)Nc2ccccc2)nc2nc3c(cc2c1=O)CCCC3	-	-	7.9µM	-	-
CC(O)CSc1nc2c(c(=O)[nH]c(=O)n2C)n1CC(O)COc1ccccc1 (centres undefined)	.	.	24µM	.	-
O=C(Cc1ccccc1)N(Cc1cccnc1)c1nc2ccc(F)cc2s1	.	.	.	.	-
CCN1CCN(C(c2ccccc2Cl)c2c(O)cc(C)n(Cc3ccco3)c2=O)CC1 (centres undefined)	.	.	.	.	-
SMILES	ALOX12 inhib	HPGD block	ALDH1A1 inh	PNC assembly inh	Lamin A splicing
COc1cccc(C(=O)Nc2ccc(S(=O)(=O)Nc3nccc(C)n3)cc2)c1	-	28µM	-	?	-
COCCNC(=O)CCC(=O)N1Cc2cccc(OC)c2Oc2ncccc21	.	.	.	.	-
O=c1c(Cl)c(NCC2CCCO2)cnn1C12CC3CC(CC(C3)C1)C2 (centres undefined)	.	.	18µM	.	.
Cc1nc2ccccc2c(=O)n1/N=C/c1cccs1	.	.	-	.	-
COc1ccc(-c2nnc(SCC(=O)N3CCCCC3)o2)c(OC)c1	-	?	?	-	-
CNC(=O)C1(C)C=CCN1C(=O)c1ccccc1 (centres undefined)	-	-	-	-	-
O=C1OC(c2ccccc2)=NC12CC2c1ccc(Cl)cc1 (centres undefined)	-	28.2µM	28.2µM	-	-
Cc1ccccc1C1c2[nH]c3ccccc3c2CCN1C(=O)c1ccc(=O)n(C)n1 (centres undefined)	.	.	31.6µM	.	.
CCOc1ccc(S(=O)(=O)N2CCCCC2)c2ccccc12	-	-	32µM	-	?
CCCNC1=C(N(C(C)=O)c2cccc(F)c2)C(=O)c2ccccc2C1=O	-	-	-	-90.0	?
CCC1(CC)Cc2ccccc2-c2nc(NCCO)[nH]c(=O)c21	-	?	?	-100	-
CN1/C(=C\C=N\NC(=O)c2ccccc2Br)C(C)(C)c2ccccc21	-	-	28.2µM	-	?
COc1ccc(CNc2oc(-c3ccc(COc4ccc(Cl)cc4)o3)nc2C#N)cc1	.	.	.	.	-
COc1ccc(CN(C(=O)c2snc(C(N)=O)c2N)C(C(=O)NC(C)(C)C)c2ccco2)cc1 (centres undefined)	-	-	?	-101	-
COc1ccc(CN2CCN(C(=O)c3ccco3)CC2)cc1OC	.	.	20µM	.	-
CCn1c2ccccc2c2cc(/C=N/n3c(-c4cc(C)[nH]n4)n[nH]c3=S)ccc21	.	.	12.6µM	.	.
CCCCNC(=O)c1c[nH]c2ccc(S(=O)(=O)N3CCOCC3)cc2c1=O	.	.	?	.	-
O=C(c1ccccc1)N1CCN(C2c3cccc4cccc(c34)C2NS(=O)(=O)c2ccccc2)CC1 (centres undefined)	-	-	11.2µM	-	-
Cn1c(=O)n(Cc2ccccc2)c(=O)c2c1nc1n2CCN1c1ccccc1	.	.	.	.	-
C/C(=C\CO)CCC(C)CCCC(C)CCCC(C)C (centres undefined)	-	-	-	.	?
COc1ccc2nc(-c3ccc(N)cc3)[nH]c2c1	-	?	6.3µM	-	?
CCOC(=O)c1sc(N)c(C(N)=O)c1C	.	.	?	.	-
Cc1ccc(S(=O)(=O)Oc2ccc(/C=C(/NC(=O)c3ccccc3)C(=O)O)cc2)cc1	.	.	13µM	.	?
CC1CCc2onc(C(=O)Nc3ccc(Cl)cc3)c2C1 (centres undefined)	.	.	.	.	-
COc1ccc(C(=O)Cc2ccccc2)cc1OC	-	-	-	-84	-
SMILES	ALOX12 inhib	HPGD block	ALDH1A1 inh	PNC assembly inh	Lamin A splicing
COc1cc(CNc2ccc(N3CCOCC3)cc2)cc(Br)c1OC	.	.	?	.	-
COc1cc2c(cc1OC)C(c1cccc(OC)c1OC)CC(=O)N2 (centres undefined)	-	-	-	?	-
CSc1nsc(/C=C/Nc2ccc(Cl)cc2)c1C#N	-	-	7.9µM	-	-
Cc1cccc(NS(=O)(=O)c2ccc(Br)s2)n1	-	-	?	?	-
CC(C)C(c1nnnn1C(C)(C)C)N1CCC(Cc2ccccc2)CC1 (centres undefined)	-	-	22.4µM	-	?
COc1ccc(NC(=O)Nc2nnc(SCC(=O)Nc3cccc(C)c3C)s2)cc1	.	.	.	.	-
O=C1OC(c2ccccc2)=C/C1=C\N1CCOCC1	?	-	11.2µM	?	-
CCCCc1nc2c(c3c1C[C@H](C)OC3)CN(C(=O)Nc1ccc(OC)cc1)CC2	-[11.4 µM]	-	-[13.5 µM]	.	-[9.22 µM]
